Experimental data published in PubChem BioAssay (NCATS).
Inconclusive results are not listed. The source made the active and inactive calls. Unless noted, calls come from the whole dose curve; as a rule, active = well fitted curve in the direction sought with a large enough effect; inconclusive = small, poorly fitted or top-dose-only effect, or another doubt; inactive = no such curve, though single readings can be large; an effect the other way counts as inactive or inconclusive.

Tests used:
[1] = biological target: ATP-dependent 6-phosphofructokinase (Trypanosoma brucei brucei) (UniProt O15648); assay: qHTS Assay to Find Inhibitors of T. brucei phosphofructokinase: hit validation (AID 492961);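 note: luminescence reports ADP formed as PFK phosphorylates fructose-6-phosphate with ATP; % is set by controls: 0 for no effect and ±100 for the full control effect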; details: T. brucei PFK, ADP-Glo luminescence; series mostly up to 51.4 µM
Sequence of ATP-dependent 6-phosphofructokinase (Trypanosoma brucei brucei) (O15648 whole entry, looked up): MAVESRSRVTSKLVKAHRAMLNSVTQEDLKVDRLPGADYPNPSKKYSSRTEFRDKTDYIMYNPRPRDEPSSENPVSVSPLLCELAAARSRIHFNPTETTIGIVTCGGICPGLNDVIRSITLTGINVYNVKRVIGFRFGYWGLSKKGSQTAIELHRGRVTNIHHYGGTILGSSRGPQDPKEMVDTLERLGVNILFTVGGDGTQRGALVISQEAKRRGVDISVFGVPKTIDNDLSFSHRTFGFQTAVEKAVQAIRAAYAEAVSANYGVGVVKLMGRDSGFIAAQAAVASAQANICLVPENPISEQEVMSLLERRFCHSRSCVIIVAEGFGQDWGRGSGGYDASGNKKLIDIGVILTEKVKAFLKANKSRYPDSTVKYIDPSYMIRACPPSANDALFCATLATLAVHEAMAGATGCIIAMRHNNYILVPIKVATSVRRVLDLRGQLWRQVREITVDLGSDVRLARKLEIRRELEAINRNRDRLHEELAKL
Summary of the method: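 Compounds titrated; %activity normalized to 0x and 1x enzyme controls, curve-fitted. Readout: ADP-Glo luminescence after 45 min room-temperature reaction of 1.25 nM PFK, 0.1 mM ATP, 0.5 mM F6P, pH 8.0.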

[2] = biological target: D(1A) dopamine receptor (Homo sapiens) (UniProt P21728); assay: HTS Assay for Allosteric Agonists of the Human D1 Dopamine Receptor: Primary Screen for Agonists (AID 488981); details: Inducible HEK293 T-REx D1 cells, calcium-flux fluorescence, 180 s kinetic; series mostly up to 41.8 µM; note: potency is the fitted concentration of half-maximal effect; for activation: 0% is about no effect
Sequence of D(1A) dopamine receptor (Homo sapiens) (P21728 whole entry, looked up): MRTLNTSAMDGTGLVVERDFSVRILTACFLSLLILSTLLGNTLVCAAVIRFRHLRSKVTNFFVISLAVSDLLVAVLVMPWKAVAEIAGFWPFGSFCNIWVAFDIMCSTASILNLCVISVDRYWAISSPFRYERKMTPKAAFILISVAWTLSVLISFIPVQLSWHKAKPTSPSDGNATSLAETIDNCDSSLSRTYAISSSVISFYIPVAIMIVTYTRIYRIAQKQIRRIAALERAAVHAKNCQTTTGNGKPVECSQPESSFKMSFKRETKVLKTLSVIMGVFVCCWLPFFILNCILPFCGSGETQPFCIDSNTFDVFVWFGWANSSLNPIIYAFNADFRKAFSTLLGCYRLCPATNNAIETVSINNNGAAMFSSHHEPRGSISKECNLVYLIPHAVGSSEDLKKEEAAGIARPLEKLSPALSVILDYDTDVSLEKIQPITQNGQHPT
Summary of the method: (§1)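 Tetracycline-induced HEK293 Trex D1 cells with forced coupling to calcium, loaded with no-wash calcium dye; kinetic fluorescence read 180 s after compound addition for agonism, then a further 180 s after an EC20 dopamine challenge for potentiation.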

[3] = biological target: D(1A) dopamine receptor (Homo sapiens) (UniProt P21728); assay: HTS Assay for Allosteric Agonists of the Human D1 Dopamine Receptor: Primary Screen for Potentiators (AID 488982); details: HEK293 T-REx D1 inducible cells, calcium flux, kinetic fluorescence; series mostly up to 8.37 µM; note: 0% is about no effect
Summary of the method: as §1

[4] = biological target: D(1A) dopamine receptor (Homo sapiens) (UniProt P21728); assay: HTS Assay for Allosteric Agonists of the Human D1 Dopamine Receptor: Primary Screen for Antagonists (AID 488983); details: D1 receptor cell assay, antagonist mode, qHTS titration; series mostly up to 41.8 µM;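 note: calcium flux response to an EC80 dopamine challenge measured with no-wash dye; nearly all actives have a fitted effect of over 65% in size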; note: potency is the fitted concentration of half-maximal effect
Summary of the method: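 Calcium-flux read-out in inducible HEK293 T-REx cells expressing D1, dye-loaded 30–90 min at room temperature. Kinetic reads: 180 s after compound (agonist phase), then 180 s after an EC80 dopamine challenge.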

[5] = Validation screen for small molecules that induce genotoxicity in human embryonic kidney (HEK293T) cells expressing luciferase-tagged ELG1 (AID 493106); details: luminescence; series mostly up to 46.1 µM; note: 0% is about no effect
Summary of the method: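 ELG1-luciferase reporter readout (ONE-Glo, 30 min, room temperature) after 16 hr compound treatment at 37 °C of HEK293T cells at 2,000 per well. Rising luminescence flags genotoxic stress.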

[6] = biological target: ATPase family AAA domain-containing protein 5 (Homo sapiens) (UniProt Q96QE3); assay: Validation screen for small molecules that inhibit ELG1-dependent DNA repair in human embryonic kidney (HEK293T) cells expressing luciferase-tagged ELG1 (AID 493107); details: HEK293T ELG1-luciferase level, luminescence, 5-fluorouridine co-treatment, 16 h; series mostly up to 46.1 µM; note: nearly all actives have a fitted effect of over 70% in size; note: potency is the fitted concentration of half-maximal effect
Sequence of ATPase family AAA domain-containing protein 5 (Homo sapiens) (Q96QE3 whole entry, looked up, the tested form may be a part): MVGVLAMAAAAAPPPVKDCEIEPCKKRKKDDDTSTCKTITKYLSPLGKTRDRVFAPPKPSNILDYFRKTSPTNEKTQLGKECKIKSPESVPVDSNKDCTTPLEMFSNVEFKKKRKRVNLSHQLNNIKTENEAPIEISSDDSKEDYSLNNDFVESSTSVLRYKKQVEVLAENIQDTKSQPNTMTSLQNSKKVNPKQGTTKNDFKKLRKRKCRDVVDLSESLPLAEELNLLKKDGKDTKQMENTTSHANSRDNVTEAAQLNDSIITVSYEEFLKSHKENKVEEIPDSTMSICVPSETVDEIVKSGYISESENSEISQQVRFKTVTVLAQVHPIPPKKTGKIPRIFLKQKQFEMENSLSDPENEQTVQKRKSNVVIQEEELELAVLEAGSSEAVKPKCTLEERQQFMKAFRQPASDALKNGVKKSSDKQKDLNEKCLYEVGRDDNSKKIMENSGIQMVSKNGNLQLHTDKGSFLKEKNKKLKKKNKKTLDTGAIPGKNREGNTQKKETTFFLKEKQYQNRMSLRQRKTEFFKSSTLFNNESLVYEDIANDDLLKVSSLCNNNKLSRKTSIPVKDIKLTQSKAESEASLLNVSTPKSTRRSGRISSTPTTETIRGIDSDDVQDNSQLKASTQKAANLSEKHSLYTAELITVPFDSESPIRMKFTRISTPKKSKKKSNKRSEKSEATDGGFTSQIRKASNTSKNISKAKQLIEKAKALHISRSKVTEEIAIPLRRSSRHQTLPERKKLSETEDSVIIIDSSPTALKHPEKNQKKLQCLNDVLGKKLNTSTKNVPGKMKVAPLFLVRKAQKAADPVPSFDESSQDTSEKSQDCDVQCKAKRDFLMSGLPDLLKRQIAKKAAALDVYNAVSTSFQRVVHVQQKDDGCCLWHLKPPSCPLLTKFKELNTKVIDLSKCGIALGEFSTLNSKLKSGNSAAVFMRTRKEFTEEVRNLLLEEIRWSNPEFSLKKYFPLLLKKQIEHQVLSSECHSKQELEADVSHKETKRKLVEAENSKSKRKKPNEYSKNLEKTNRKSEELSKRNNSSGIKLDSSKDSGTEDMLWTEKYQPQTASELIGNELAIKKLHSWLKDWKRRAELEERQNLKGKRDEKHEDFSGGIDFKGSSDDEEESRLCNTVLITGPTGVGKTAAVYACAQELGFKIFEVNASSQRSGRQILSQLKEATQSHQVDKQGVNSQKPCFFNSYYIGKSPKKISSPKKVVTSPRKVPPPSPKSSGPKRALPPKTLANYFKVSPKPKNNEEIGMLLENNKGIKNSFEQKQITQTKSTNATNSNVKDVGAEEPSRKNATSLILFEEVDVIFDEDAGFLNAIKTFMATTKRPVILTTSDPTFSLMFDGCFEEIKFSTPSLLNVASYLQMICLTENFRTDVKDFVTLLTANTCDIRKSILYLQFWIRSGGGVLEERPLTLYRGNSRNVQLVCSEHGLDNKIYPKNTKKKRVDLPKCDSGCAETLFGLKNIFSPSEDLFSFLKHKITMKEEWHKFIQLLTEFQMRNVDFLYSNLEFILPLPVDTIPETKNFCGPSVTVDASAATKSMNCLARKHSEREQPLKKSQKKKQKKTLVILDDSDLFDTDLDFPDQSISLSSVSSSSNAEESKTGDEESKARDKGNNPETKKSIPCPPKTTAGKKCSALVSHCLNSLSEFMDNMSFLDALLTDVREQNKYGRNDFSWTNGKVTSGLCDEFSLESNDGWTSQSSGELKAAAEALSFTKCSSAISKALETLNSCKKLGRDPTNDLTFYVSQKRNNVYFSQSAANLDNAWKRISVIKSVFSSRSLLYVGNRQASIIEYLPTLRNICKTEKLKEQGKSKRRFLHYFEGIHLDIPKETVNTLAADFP
Summary of the method: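 Luciferase read-out, ONE-Glo, 30 min at room temperature, follows 16 h co-exposure at 37 C of compound and the DNA-damaging agent 5-fluorouridine. Cells: HEK293T with ELG1-luciferase fusion, 2,000 per well, DMSO as vehicle.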

[7] = biological target: Thyrotropin-releasing hormone receptor (Homo sapiens) (UniProt P34981); assay: qHTS for Small Molecule Agonists and Allosteric Enhancers of Human TRH Receptor: Validation Screen for Agonists (AID 493127;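 active = calcium activation more than 3 SD above the typical response in the agonist read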;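 note: intracellular calcium rise by fluo-8 fluorescence before TRH EC20 addition; 0% is about no effect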); details: TRH receptor agonist cell assay; at 2 µM; stronger effect = higher value
Sequence of Thyrotropin-releasing hormone receptor (Homo sapiens) (P34981 whole entry, looked up): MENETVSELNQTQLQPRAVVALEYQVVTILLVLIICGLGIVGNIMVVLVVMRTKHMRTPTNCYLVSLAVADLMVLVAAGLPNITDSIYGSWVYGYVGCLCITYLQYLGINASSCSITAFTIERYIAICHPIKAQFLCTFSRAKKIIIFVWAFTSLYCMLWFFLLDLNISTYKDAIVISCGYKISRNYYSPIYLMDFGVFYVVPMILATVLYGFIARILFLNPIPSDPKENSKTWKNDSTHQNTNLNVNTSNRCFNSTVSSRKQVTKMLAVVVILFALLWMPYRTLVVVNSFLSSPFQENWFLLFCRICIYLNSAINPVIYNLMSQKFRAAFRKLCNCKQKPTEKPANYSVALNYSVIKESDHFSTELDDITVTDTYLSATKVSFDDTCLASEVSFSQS
Summary of the method: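 Compound-evoked intracellular calcium release in fluo-8-loaded TRHR cells, read kinetically on FDSS (Ex 480/Em 530, 1 s/cycle) after 23 nL pintool transfer. Agonist phase preceded 10 nM TRH EC20 addition.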

[8] = Nrf2 qHTS screen for inhibitors: Validation (AID 493153; active = well fitted inhibition curve with a large enough effect in the main read-out, with a control signal flat, not every such curve was filed as active); details: A549 ARE-Fluc reporter, 18-24 h; viability change: measured here: cytotoxicity max response; luciferase luminescence, at 46.1 µM (top of the series)
Summary of the method: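 Concentration-response on A549 ARE_Fluc reporter cells exposed 18-24 h at 37 C, 5% CO2. Cytotoxicity read first by CellTiter-Fluor fluorescence (Ex 405/Em 525), then Nrf2 inhibition by BugLite luminescence after 15 min.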

[9] = qHTS for Inhibitors of Cell Surface uPA Generation: Validation Assay (AID 493164); details: mouse cells, plasminogen activation; series mostly up to 38.3 µM;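 note: RAW 264.7 macrophage cells exposed to compound for 18 h; 0% is about no effect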
Summary of the method: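 ATP-Lite luminescence read-out: ATP remains high when uPA activity-dependent LF translocation into the cytoplasm is blocked. RAW 264.7 cells, 18 h compound exposure at 37 C; 7-point titration, 2.45 nM to 38.3 uM final.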

[10] = biological target: Galactokinase (Homo sapiens) (UniProt P51570); assay: qHTS Validation Assay for Inhibitors of Human Galactokinase (GALK) (AID 493189); details: purified human GALK enzyme activity, qHTS 7-point titration; series mostly up to 57.5 µM; note: 0% is about no effect
Sequence of Galactokinase (Homo sapiens) (P51570 whole entry, looked up): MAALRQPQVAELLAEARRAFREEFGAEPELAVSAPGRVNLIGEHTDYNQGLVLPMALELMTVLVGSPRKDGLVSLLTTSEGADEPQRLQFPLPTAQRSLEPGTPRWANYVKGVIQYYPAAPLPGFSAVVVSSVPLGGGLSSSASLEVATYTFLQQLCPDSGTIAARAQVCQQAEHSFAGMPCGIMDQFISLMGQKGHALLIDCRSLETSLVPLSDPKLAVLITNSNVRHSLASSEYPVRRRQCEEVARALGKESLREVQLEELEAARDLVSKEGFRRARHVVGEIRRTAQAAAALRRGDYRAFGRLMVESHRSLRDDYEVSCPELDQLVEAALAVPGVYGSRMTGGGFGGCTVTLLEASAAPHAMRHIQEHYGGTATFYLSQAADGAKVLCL
Summary of the method: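 Enzyme activity is inferred from ATP consumption: human GALK phosphorylates galactose (100 uM) using 35 uM ATP for 1 h at room temperature, and luciferase-based Kinase-Glo Plus reports unconsumed ATP.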

CC(=O)c1ccc2c(c1)N(CCCN1CCC(CCO)CC1)c1ccccc1S2
inactive: outcome [1]

CC(C)COC(=O)OCN1C(=O)CN(CCN2CC(=O)N(COC(=O)OCC(C)C)C(=O)C2)CC1=O
inactive: Potency [2] | outcome [3] | Potency [4] | outcome [1] | outcome [5] | Potency [6] | activation [7] 0.75% | outcome [8] | outcome [9] | outcome [10]
-6.78%: viability change [8]

CCCCCCCCCCOCC(O)CN (configuration not stated)
inactive: outcome [1]

C[N+]1(CCCCC[N+]2(C)CCCC2)CCCC1
1.12%: viability change [8]
inactive: Potency [2] | outcome [3] | Potency [4] | outcome [1] | outcome [5] | Potency [6] | activation [7] 0.75% | outcome [8] | outcome [9] | outcome [10]

CN(C)/N=N/c1nc[nH]c1C(N)=O
inactive: outcome [1]

COC(=O)[C@H]1[C@H]2C[C@H]3c4[nH]c5ccccc5c4CCN3C[C@H]2CC[C@@H]1O
-3.55%: viability change [8]
inactive: Potency [2] | outcome [3] | Potency [4] | outcome [5] | Potency [6] | activation [7] 1.44% | outcome [8] | outcome [9] | outcome [10]

O=C(O)c1cc2cc(Cc3cccnc3)ccc2o1
0.85%: viability change [8]
inactive: Potency [2] | outcome [3] | Potency [4] | outcome [5] | Potency [6] | activation [7] 1.38% | outcome [8] | outcome [9] | outcome [10]

c1ccc(OCc2ccc(CCCN3CCOCC3)cc2)cc1
inactive: outcome [1]

C1CCc2nnnn2CC1
inactive: Potency [2] | outcome [3] | Potency [4] | outcome [5] | activation [7] -0.375% | outcome [8] | outcome [9] | outcome [10]
4.51%: viability change [8]

C[C@@H]1C(=O)NC2=Nc3cccc(Cl)c3CN21
inactive: Potency [2] | outcome [3] | Potency [4] | outcome [1] | outcome [5] | Potency [6] | activation [7] 1.06% | outcome [8] | outcome [9] | outcome [10]
3.84%: viability change [8]

CC(C)(C)CC(C)(C)c1ccc(O)c(Cc2ccc(Cl)cc2Cl)c1
inactive: outcome [1]

COc1cc2c(cc1O)CC[C@@H]1[C@@H]2CC[C@]2(C)[C@@H](O)CC[C@@H]12
inactive: Potency [2] | outcome [3] | Potency [4] | outcome [5] | outcome [9]

Oc1ccc(Cl)c2cccnc12
inactive: outcome [1]

CC(=O)O[C@H]1C[C@@H]2CC[C@@H]3[C@H](CC[C@@]4(C)[C@H]3C[C@H]([N+]3(C)CCCCC3)[C@@H]4OC(C)=O)[C@@]2(C)C[C@@H]1[N+]1(C)CCCCC1
-0.593%: viability change [8]
inactive: Potency [2] | outcome [3] | Potency [4] | outcome [5] | Potency [6] | outcome [8] | outcome [9]

Oc1ccc(O)cc1
inactive: Potency [2] | outcome [3] | Potency [4] | outcome [5] | activation [7] 0.688% | outcome [8] | outcome [9] | outcome [10]
-9.14%: viability change [8]

CCOc1ccc2nc3cc(N)ccc3c(N)c2c1
inactive: outcome [1]

C[C@]12CC[C@@H]3c4ccc(O)cc4CC[C@H]3[C@@H]1CC[C@@H]2O
inactive: Potency [2] | outcome [3] | Potency [4] | outcome [1] | outcome [5] | Potency [6] | activation [7] 4.75% | outcome [8] | outcome [9] | outcome [10]
1.87%: viability change [8]

COc1ccc(CN2CCN(C(c3ccc(F)cc3)c3ccc(F)cc3)CC2)c(OC)c1OC
inactive: outcome [1]

COc1cc(NS(C)(=O)=O)ccc1Nc1c2ccccc2nc2ccccc12
active: Potency [4] 1.12 µM | Potency [6] 14.6 µM
inactive: Potency [2] | outcome [3] | outcome [1] | activation [7] -3.12% | outcome [9] | outcome [10]

N[C@@H](Cc1cnc[nH]1)C(=O)O
0.846%: viability change [8]
inactive: Potency [2] | outcome [3] | Potency [4] | outcome [1] | outcome [5] | activation [7] 0.0625% | outcome [8] | outcome [9] | outcome [10]

CC(CCc1ccccc1)NCC(O)c1ccc(O)c(C(N)=O)c1 (configuration not stated)
inactive: Potency [2] | outcome [3] | Potency [4] | outcome [5] | activation [7] 0.875% | outcome [8] | outcome [9] | outcome [10]
-13.8%: viability change [8]

Nc1cc(Cl)c(NC2=NCCN2)c(Cl)c1
inactive: Potency [2] | outcome [3] | Potency [4] | outcome [1] | outcome [5] | Potency [6] | activation [7] 1.12% | outcome [8] | outcome [9] | outcome [10]
1.6%: viability change [8]

CC1(C)CCC(NC(=O)[C@@H](N)CCC(=O)O)CC1
2.98%: viability change [8]
inactive: Potency [2] | outcome [3] | Potency [4] | outcome [1] | outcome [5] | Potency [6] | activation [7] 0.125% | outcome [8] | outcome [9] | outcome [10]

C#C[C@]1(OC(C)=O)CC[C@H]2[C@@H]3CCC4=C[C@@H](OC(C)=O)CC[C@@H]4[C@H]3CC[C@@]21C
inactive: outcome [1]

CN1C2CCC1CC(OC(=O)c1c[nH]c3ccccc13)C2 (configuration not stated)
-7.62%: viability change [8]
inactive: Potency [2] | outcome [3] | Potency [4] | outcome [5] | Potency [6] | activation [7] 0.812% | outcome [8] | outcome [9] | outcome [10]

CCC(NC(C)C)C(O)c1ccc(O)c(O)c1 (configuration not stated)
inactive: Potency [2] | outcome [3] | Potency [4] | outcome [5] | Potency [6] | activation [7] 0.625% | outcome [8] | outcome [9] | outcome [10]
-19.1%: viability change [8]

O=C1CCC(c2ccc(-n3ccnc3)cc2)=NN1
inactive: Potency [2] | outcome [3] | Potency [4] | outcome [1] | outcome [5] | activation [7] 0.188% | outcome [8] | outcome [9] | outcome [10]
9.43%: viability change [8]

CNCCC=C1c2ccccc2CCc2ccccc21
active: Potency [2] 20 µM
inactive: outcome [3] | outcome [1] | outcome [5] | activation [7] 0.625% | outcome [9] | outcome [10]

CNCCC(Oc1ccccc1C)c1ccccc1 (configuration not stated)
3.06%: viability change [8]
inactive: Potency [2] | outcome [3] | outcome [1] | outcome [5] | Potency [6] | outcome [8] | outcome [9] | outcome [10]

CCCCCCCCCCCCCCCCCC(=O)OCC(O)CO (configuration not stated)
inactive: outcome [1]

CCCn1c(=O)[nH]c(=O)c2[nH]cnc21
inactive: Potency [2] | outcome [3] | Potency [4] | outcome [5] | Potency [6] | outcome [8] | outcome [9] | outcome [10]
7.08%: viability change [8]

CC[C@H](C)C(=O)O[C@H]1CCC=C2C=C[C@H](C)[C@H](CC[C@@H]3C[C@@H](O)CC(=O)O3)[C@H]21
-16.9%: viability change [8]
inactive: Potency [2] | Potency [4] | Potency [6] | outcome [8] | outcome [9]

CCCC1O[C@@H]2C[C@H]3[C@@H]4CCC5=CC(=O)C=C[C@]5(C)[C@H]4[C@@H](O)C[C@]3(C)[C@]2(C(=O)CO)O1 (some centres not stated)
-3.74%: viability change [8]
inactive: Potency [2] | outcome [3] | Potency [4] | outcome [5] | Potency [6] | outcome [8] | outcome [9]

CC(C)C[C@H]1C(=O)N2CCC[C@H]2[C@]2(O)O[C@](NC(=O)[C@@H]3C=C4c5cccc6[nH]c(Br)c(c56)C[C@H]4N(C)C3)(C(C)C)C(=O)N12
inactive: Potency [2] | outcome [9]

C[C@H]1[C@H](NC(=O)/C(=N/OC(C)(C)C(=O)O)c2csc(N)n2)C(=O)N1S(=O)(=O)O (stereo in doubt)
inactive: outcome [1]

N[C@H](CO)C(=O)O
0.276%: viability change [8]
inactive: Potency [2] | outcome [3] | Potency [4] | outcome [5] | Potency [6] | activation [7] 0.688% | outcome [8] | outcome [9] | outcome [10]

CC(O)C(=O)O (configuration not stated)
inactive: outcome [1]

OCc1ccccc1O
inactive: outcome [1]

CC(C)NC[C@@H](O)COc1cccc2ccccc12
inactive: activation [7] 1.94%

COc1cc(-c2ccc(=O)[nH]n2)ccc1OC(F)F
inactive: activation [7] -0.438% | outcome [10]

CN=C(NC#N)Nc1ccc(C2=NNC(=O)CC2C)cc1 (configuration not stated)
inactive: outcome [10]
